PubChem BioAssay
Activity calls are given as the source filed them. Unless noted, no rule for the calls is given here.

Assays:
[1] = anti-His antibody binders, primary screen, artefact control for SMM control protein annotation, biochemical, small-molecule microarray, 635 nm fluorescence (AID 1128); details: anti-His Alexa647 antibody binding, higher = more signal;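 also: score merges feature fluorescence with signal-to-noise for each printed compound spot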
[2] = system: Human papillomavirus type 1a E7 protein (residues 1-88); assay: HPV1a E7 small-molecule binders, primary screen, biochemical, small-molecule microarray, residues 1-88, 635 nm (AID 1129); details: small-molecule microarray binding, fluorescence 635 nm; higher = more signal
[3] = target: Focal adhesion kinase 1 (Homo sapiens) (UniProt Q05397); assay: small-molecule microarray binders of FAK, primary screen, biochemical, 635/667 nm fluorescence, BSA, DTT (AID 1130); details: PTK2 binding, 635 nm fluorescence, higher = more signal;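 also: composite of spot emission at 667 nm and signal to noise over triplicate slides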
[4] = system: Fibrinogen (Alexa647-labelled); assay: fibrinogen binders on compound microarrays, profiling panel, artefact control for SMM control-protein annotation, biochemical, small-molecule microarray, 635/667 nm fluorescence (AID 1131); details: fibrinogen-A647 binding fluorescence, higher = more signal;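 also: z-score merges 667 nm fluorescence with per-spot signal-to-noise over triplicate slides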
[5] = target: Follistatin (Homo sapiens) (UniProt P19883); assay: follistatin binders on small-molecule microarrays, primary screen, biochemical, small-molecule microarray, 635/667 nm fluorescence (AID 1132); details: FST binding, 635 nm fluorescence, higher = more signal
[6] = target: Fibroblast growth factor 2 (Homo sapiens) (UniProt P09038); assay: FGF2 binders on small-molecule microarrays, primary screen, biochemical, small-molecule microarray, 635/667 nm fluorescence (AID 1133); details: small-molecule microarray binding, FGF2, fluorescence 635/667; higher = more signal
[7] = mitochondrial membrane potential change in A549 cells, profiling panel, cell-based, JC-1 fluorescence, basal, 24 h, 100 nL (AID 1138); details: higher = more signal;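 also: A549 lung adenocarcinoma cells under basal conditions with no added stimulus; test concentration not given here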
Lefty1 = Lefty1 binders on small-molecule microarrays, primary screen, biochemical, small-molecule microarray, 635/667 nm fluorescence (AID 1139); details: small-molecule microarray binding, fluorescence 635/667; higher = more signal
[8] = system: wheat germ agglutinin (Triticum aestivum), Alexa647-labelled; assay: wheat germ agglutinin binders on compound microarrays, profiling panel, artefact control for SMM control-protein annotation, biochemical, small-molecule microarray, 635/667 nm fluorescence (AID 1140); details: WGA-A647 binding, 635 nm fluorescence, higher = more signal;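 also: score merges 667 nm feature emission with signal to noise over triplicate slides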
[9] = target: Luciferin 4-monooxygenase (Photinus pyralis) (UniProt P08659); assay: firefly luciferase enzyme inhibitors, primary screen, biochemical, luminescence, purified enzyme, 2006 set (AID 1141); details: SteadyGlo luminescence, 30 min, higher = more signal, called active from +8 up or from −8 down;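 also: cell-free assay with purified firefly luciferase at 100 ng per well in PBS; test concentration not given here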
[10] = system: Wnt5a (protein binding on small-molecule microarray); assay: Wnt5a binders on small-molecule microarray, primary screen, biophysical, 635/667 nm fluorescence (AID 1142); details: 635 nm fluorescence, higher = more signal;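 also: fluorescence read at 667 nm with signal to noise per printed feature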
[11] = cell viability in Huh7 cells, primary screen, cytotoxicity control for HCV replication inhibitor project, CellTiter-Glo luminescence, basal, 48 h (AID 1143); details: Huh7 HCV replicon, higher = more signal, called active from +8 up or from −8 down;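 also: Huh7 hepatoma cells carrying a hepatitis C replication reporter with no stimulus; test concentration not given here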
[12] = P. aeruginosa biofilm formation inhibitors, primary screen, PAO1 strain, BacTiter-Glo luminescence, LB-PBS (AID 1144); details: 12 h, higher = more signal
[13] = CREB reporter modulators without forskolin, primary screen, cell-based, PC12, CRE-LacZ reporter, unstimulated (AID 1145); details: no forskolin, luminescence, 4.5 h, higher = more signal, called active from +8 up or from −8 down
[14] = CREB reporter modulators under forskolin, primary screen, cell-based, PC12, CRE-LacZ reporter, forskolin-stimulated (AID 1146); details: luminescence, 4.5 h, higher = more signal, called active from +8 up or from −8 down;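 also: PC12 cells with 6xCRE LacZ reporter stimulated by forskolin 10 µM; beta-galactosidase reporter signal reflecting CREB driven transcription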
[15] = target: Streptavidin (Streptomyces avidinii) (UniProt P22629); assay: streptavidin binders on small-molecule microarray, primary screen, artefact control for SMM compound annotation, biophysical, 635/667 nm fluorescence (AID 1147); details: streptavidin binding, higher = more signal;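 also: signal reflects streptavidin binding to arrayed compounds as a control protein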
[16] = small-molecule binders of probe aInhba, primary screen, biochemical, small-molecule microarray, 635/667 nm fluorescence (AID 1148); details: higher = more signal;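 also: score merges 667nm spot fluorescence with signal-to-noise for antibody binding to printed compounds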
Torsin-1A (Homo sapiens) [17] = target: Torsin-1A (Homo sapiens) (UniProt O14656); assay: torsin A binders from cell lysate, primary screen, small-molecule microarray, wild-type, 635/667 nm (AID 1149); details: COS7 hTOR1A-WT lysate, 635 nm fluorescence, higher = more signal
Torsin-1A (Homo sapiens) [18] = target: Torsin-1A (Homo sapiens) (UniProt O14656); assay: small-molecule binders of mutant TOR1A in lysate, primary screen, cell lysate, small-molecule microarray, COS7 lysate, 635/667 nm fluorescence (AID 1150); details: COS7 hTOR1A mutant lysate, 635 nm fluorescence, higher = more signal;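 also: score pools 667 nm emission and signal to noise measuring lysate protein binding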
[19] = system: Sonic hedgehog protein (Shh); assay: small-molecule binders of Shh protein, primary screen, biochemical, small-molecule microarray, 635/667 nm fluorescence (AID 1151); details: small-molecule microarray binding, 635 nm fluorescence; higher = more signal;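 also: Shh protein binding to compounds spotted on small-molecule microarray slides; score combines spot fluorescence intensity with signal-to-noise across triplicate slides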

Chain of Streptavidin (Streptomyces avidinii) (P22629 whole entry, looked up): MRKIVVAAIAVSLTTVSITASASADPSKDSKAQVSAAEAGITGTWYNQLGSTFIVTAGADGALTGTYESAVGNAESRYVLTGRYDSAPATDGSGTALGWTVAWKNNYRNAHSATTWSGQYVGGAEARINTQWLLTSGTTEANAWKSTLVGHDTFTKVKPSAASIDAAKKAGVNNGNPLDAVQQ
Chain of Follistatin (Homo sapiens) (P19883 whole entry, looked up): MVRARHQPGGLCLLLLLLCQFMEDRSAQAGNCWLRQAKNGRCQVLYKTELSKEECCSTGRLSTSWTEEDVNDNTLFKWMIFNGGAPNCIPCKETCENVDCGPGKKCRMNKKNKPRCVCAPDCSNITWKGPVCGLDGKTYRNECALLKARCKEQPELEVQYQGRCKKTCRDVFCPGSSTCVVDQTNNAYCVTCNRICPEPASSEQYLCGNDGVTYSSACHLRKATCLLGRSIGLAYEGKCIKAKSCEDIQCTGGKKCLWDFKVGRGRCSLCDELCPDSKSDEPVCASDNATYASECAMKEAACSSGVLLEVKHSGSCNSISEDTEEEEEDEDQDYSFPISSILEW
Chain of Fibroblast growth factor 2 (Homo sapiens) (P09038 whole entry, looked up): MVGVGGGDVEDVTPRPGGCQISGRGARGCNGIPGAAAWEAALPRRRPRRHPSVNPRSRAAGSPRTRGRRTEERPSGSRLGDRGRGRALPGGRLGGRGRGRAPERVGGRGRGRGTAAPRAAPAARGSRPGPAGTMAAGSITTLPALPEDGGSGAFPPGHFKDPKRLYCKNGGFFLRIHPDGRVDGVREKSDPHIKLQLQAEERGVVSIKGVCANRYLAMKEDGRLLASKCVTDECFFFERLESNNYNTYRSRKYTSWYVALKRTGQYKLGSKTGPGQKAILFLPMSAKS
Chain of Focal adhesion kinase 1 (Homo sapiens) (Q05397 whole entry, looked up): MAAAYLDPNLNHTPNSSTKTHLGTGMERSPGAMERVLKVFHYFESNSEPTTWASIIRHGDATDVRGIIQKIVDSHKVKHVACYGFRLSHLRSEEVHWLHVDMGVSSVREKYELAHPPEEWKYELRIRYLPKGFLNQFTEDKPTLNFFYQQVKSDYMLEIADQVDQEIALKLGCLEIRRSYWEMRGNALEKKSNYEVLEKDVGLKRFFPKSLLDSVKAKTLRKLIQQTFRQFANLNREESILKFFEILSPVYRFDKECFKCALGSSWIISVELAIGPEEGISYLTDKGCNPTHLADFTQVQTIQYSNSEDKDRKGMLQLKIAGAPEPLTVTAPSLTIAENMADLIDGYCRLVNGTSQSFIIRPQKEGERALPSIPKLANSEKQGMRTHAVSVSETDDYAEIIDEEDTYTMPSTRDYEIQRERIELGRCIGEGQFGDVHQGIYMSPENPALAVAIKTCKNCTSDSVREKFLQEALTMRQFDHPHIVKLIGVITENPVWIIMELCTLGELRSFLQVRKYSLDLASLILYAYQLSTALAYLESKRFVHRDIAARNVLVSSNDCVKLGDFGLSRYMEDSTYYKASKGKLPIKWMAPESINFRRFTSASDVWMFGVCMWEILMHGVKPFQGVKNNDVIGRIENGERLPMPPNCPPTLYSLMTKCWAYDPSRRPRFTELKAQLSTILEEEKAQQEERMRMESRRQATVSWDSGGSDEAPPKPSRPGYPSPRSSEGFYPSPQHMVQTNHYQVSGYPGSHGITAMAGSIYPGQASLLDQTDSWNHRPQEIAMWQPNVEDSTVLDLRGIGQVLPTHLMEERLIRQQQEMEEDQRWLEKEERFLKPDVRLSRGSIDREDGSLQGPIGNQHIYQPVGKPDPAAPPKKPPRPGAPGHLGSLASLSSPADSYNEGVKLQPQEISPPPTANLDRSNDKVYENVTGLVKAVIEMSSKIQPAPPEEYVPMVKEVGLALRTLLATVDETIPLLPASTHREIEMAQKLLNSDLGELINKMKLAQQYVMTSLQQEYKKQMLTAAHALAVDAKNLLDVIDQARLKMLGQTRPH
Chain of Torsin-1A (Homo sapiens) (O14656 whole entry, looked up): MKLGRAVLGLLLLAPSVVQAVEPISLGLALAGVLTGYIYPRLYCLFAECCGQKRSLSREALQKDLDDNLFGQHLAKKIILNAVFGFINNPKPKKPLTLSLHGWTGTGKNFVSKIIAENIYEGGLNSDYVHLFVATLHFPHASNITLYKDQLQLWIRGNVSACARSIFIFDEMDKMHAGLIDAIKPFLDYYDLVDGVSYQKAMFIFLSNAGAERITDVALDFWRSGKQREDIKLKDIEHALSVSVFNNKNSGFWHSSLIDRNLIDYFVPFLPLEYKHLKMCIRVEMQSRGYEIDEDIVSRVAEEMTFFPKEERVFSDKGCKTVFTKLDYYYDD
Chain of Luciferin 4-monooxygenase (Photinus pyralis) (P08659 whole entry, looked up): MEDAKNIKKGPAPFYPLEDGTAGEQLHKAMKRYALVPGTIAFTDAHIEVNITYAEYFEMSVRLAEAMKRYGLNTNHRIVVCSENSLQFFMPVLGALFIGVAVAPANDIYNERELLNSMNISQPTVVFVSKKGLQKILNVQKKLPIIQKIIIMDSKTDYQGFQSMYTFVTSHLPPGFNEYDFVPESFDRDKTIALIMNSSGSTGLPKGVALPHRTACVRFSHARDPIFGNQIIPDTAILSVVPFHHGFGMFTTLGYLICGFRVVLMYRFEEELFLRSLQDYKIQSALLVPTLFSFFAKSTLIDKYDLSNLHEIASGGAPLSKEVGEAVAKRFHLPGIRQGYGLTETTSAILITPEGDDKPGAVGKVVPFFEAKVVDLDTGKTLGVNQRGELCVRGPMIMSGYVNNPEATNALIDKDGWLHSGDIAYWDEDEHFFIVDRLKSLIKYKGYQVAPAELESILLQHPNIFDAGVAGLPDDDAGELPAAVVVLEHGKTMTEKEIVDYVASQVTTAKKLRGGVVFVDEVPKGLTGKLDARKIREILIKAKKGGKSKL

SMILES	composite z-score [1]	composite z-score [2]	composite z-score [3]	composite z-score [4]	composite z-score [5]	composite z-score [6]	z-score [7]	composite z-score (Lefty1)	composite z-score [8]	z-score [9]	composite z-score [10]	z-score [11]	z-score [12]	z-score [13]	z-score [14]	composite z-score [15]	composite z-score [16]	composite z-score (Torsin-1A (Homo sapiens) [17])	composite z-score (Torsin-1A (Homo sapiens) [18])	composite z-score [19]
COc1ccc(-c2cc3c(c(Cc4ccccc4)n2)[Si](C(C)C)(C(C)C)OC3)cn1	-0.356	-0.875	-0.0985	-0.827	-0.108	-0.328	-0.687	-0.0455	-0.351	0.892 (inactive)	-0.153	-1.03 (inactive)	0.2 (inactive)	-0.141 (inactive)	0.877 (inactive)	-0.32	-0.215	-0.0113	-0.729	-0.093
O=C1C2C=CC(C(O)c3cc(C(F)(F)F)cc(C(F)(F)F)c3)N(Nc3ccccc3)C2C(=O)N1c1ccccc1 (stereo not given)	0.692	1.27	0.838	0.462	0.0145	-0.601	-0.424	0.192	0.173	-1.47 (inactive)	0.0943	-1.01 (inactive)	-1.35 (inactive)	-0.326 (inactive)	0.501 (inactive)	-0.374	-0.0136	0.702	1.18	-0.857
O=C1OCC=C[C@H]2OC34C=CCN(CCN5CCOCC5)C(=O)[C@H]3N(CCO)C(=O)[C@@H]4[C@@H]12 (stereo not given in full)	0.15	-0.204	-0.133	0.368	0.597	-0.219	0.587	1.41	0.0315	-0.602 (inactive)	-0.38	-0.117 (inactive)	1.82 (inactive)	0.459 (inactive)	0.168 (inactive)	-0.175	-0.359	-0.618	-0.61	1.93
CCCCN1CC=CC23O[C@@H]4/C=C\CCCOC(=O)C4[C@H]2C(=O)N(CCCO)[C@@H]3C1=O (stereo not given in full)	2.36	-0.43	-0.226	-1.73	-0.98	-0.251	0.259	-0.0249	-0.151	0.633 (inactive)	-0.311	0.275 (inactive)	0.0302 (inactive)	-0.0778 (inactive)	0.241 (inactive)	-1.3	-0.105	-1.36	-1.64	-0.0567
O[C@@H](Cc1ccccc1)[C@@H](/C=C/C1CC1)NCc1cccc(Cl)c1	0.183	-0.431	0.314	-1.7	-1.4	-1.99	-0.164	-0.717	0.204	0.585 (inactive)	-1.11	-3.2 (inactive)	-0.852 (inactive)	4.76 (inactive)	-0.426 (inactive)	-1	-0.21	-1.12	-0.447	-1
CC(C)C(=C=CC[C@H](O)c1ccc(CO)o1)CCO	0.748	0.679	0.217	0.0411	1.01	0.489	-0.589	1.37	0.383	-0.751 (inactive)	-0.0164	0.243 (inactive)	-0.0587 (inactive)	1.87 (inactive)	1.33 (inactive)	0.0515	-0.0963	0.385	0.291	1.71
COC(=O)[C@@]1(Cc2ccccc2)[C@H]2c3cc(C(=O)N4CCCC4)n(Cc4c(CO)[nH]cc(C)c4=O)c3C[C@H]2CN1C(=O)c1ccccc1	1.18	0.93	0.777	0.827	0.518	-0.258	-0.0421	-0.816	1.05	2.49 (inactive)	0.652	0.0519 (inactive)	-0.0914 (inactive)	0.0109 (inactive)	0.473 (inactive)	1.01	-0.101	0.4	0.491	-0.547
C=CC1c2cc(O)c(OC)cc2CCN1Cc1cccc(OC(F)(F)F)c1 (stereo not given)	1.33	0.167	0.408	-0.36	-0.0223	-0.43	-1.03	-0.145	1.01	0.454 (inactive)	-0.415	-2.49 (inactive)	0.0435 (inactive)	-0.527 (inactive)	1.28 (inactive)	0.577	-0.152	-1.1	0.88	0.12
COCCCNC(=O)[C@@]1(Sc2ccc(C)cc2)CC(=O)N(Cc2ccccc2Cl)[C@@H]1c1ccc(CO)cc1	0.225	1.12	0.215	0.833	1.35	1.24	-0.689	1.13	0.966	1.14 (inactive)	0.349	-4.58 (inactive)	-0.915 (inactive)	-0.374 (inactive)	1.09 (inactive)	0.584	-0.0331	0.607	0.582	2.02
CCCNC(=O)[C@@H]1c2ccccc2C(=O)N(Cc2ccccc2OC)[C@H]1c1ccc(CO)cc1	2.08	1.22	0.609	0.937	0.98	1.06	1.53	0.482	0.712	-0.452 (inactive)	0.304	-0.67 (inactive)	0.376 (inactive)	0.001 (inactive)	-0.312 (inactive)	0.867	-0.0066	-0.3	0.889	1.52
C=C[C@H](C)[C@@H](OC(=O)Nc1ccc(SC)cc1)c1ccc(O)c2ccccc12	3.14	1.24	0.183	0.294	1.37	1.54	-1.7	1.1	0.108	-2.61 (inactive)	0.64	-1.08 (inactive)	-0.492 (inactive)	-0.505 (inactive)	1.69 (inactive)	1.26	-0.0375	0.163	0.165	1.76
COc1cc(CO)cc(I)c1O[C@H]1C=C(C(=O)NCCO)C[C@@H](NC[C@@H]2CCCO2)[C@@H]1O	0.296	0.63	0.106	0.346	0.323	0.599	0.452	0.831	0.483	0.758 (inactive)	-0.11	0.102 (inactive)	-0.69 (inactive)	1.77 (inactive)	-0.809 (inactive)	-0.442	-0.135	0.761	0.127	1.07
CCCCN1CC=CC23O[C@@H]4C=CCCOC(=O)C4[C@H]2C(=O)N(CCCCCO)[C@@H]3C1=O (stereo not given in full)	1.88	-0.306	0.779	-0.905	-0.592	-0.437	0.976	-0.0266	0.0604	-0.469 (inactive)	-0.276	0.342 (inactive)	-0.0153 (inactive)	0.199 (inactive)	0.794 (inactive)	-0.525	-0.233	0.226	0.735	-0.198
O=C1N(CCS(=O)(=O)c2ccccc2)c2ccccc2[C@@H]2OC(c3ccc(OCCCO)cc3)=N[C@]12Cc1ccccc1	1.65	1.19	1.05	0.959	1.43	1.71	2.29	1.18	0.668	-11.5 (active)	-0.0372	-3.61 (inactive)	-0.157 (inactive)	1.26 (inactive)	-1.77 (inactive)	0.14	0.0091	0.422	0.208	1.95
C=C(CCCC)/C(=C/C[C@@H](OC(C)=O)c1ccccc1OCCO)c1cc(C(=O)OC)ccc1OC	-0.9	-0.2	-0.0448	0.259	0.35	0.16	2.6	0.384	0.0424	-2.02 (inactive)	-0.115	-0.774 (inactive)	-0.341 (inactive)	16 (active)	-1.14 (inactive)	-0.478	-0.15	0.0851	0.0547	0.566
C=C(C)[C@@H]1CC=C(C(O)C2C=CC3C(=O)NC(=O)C3N2Nc2ccc(Cl)cc2Cl)CC1 (stereo not given in full)	1.83	1.2	1.33	1	1.14	-0.853	-1.25	-0.336	1.34	0.022 (inactive)	0.287	-1.64 (inactive)	-0.995 (inactive)	0.815 (inactive)	-0.113 (inactive)	1.39	0.099	-0.0124	0.455	0.393
O=C1OCCC=C[C@H]2OC34C=CCN(Cn5nnc6ccccc65)C(=O)[C@H]3N(CCO)C(=O)[C@@H]4C12 (stereo not given in full)	-0.459	-0.566	-0.225	-0.934	-0.851	-1.3	-0.758	-1.31	0.522	0.612 (inactive)	-0.83	-0.208 (inactive)	-1.39 (inactive)	-1.3 (inactive)	-0.688 (inactive)	-1.48	-0.251	-1.01	-1.32	-0.61
COc1cc2c(cc1O)C(c1cccs1)N(Cc1cccc(OC(F)(F)F)c1)CC2 (stereo not given)	2.17	0.733	0.758	0.173	0.457	0.252	-0.0263	-0.196	0.84	-0.619 (inactive)	-0.189	-4.65 (inactive)	0.284 (inactive)	-0.644 (inactive)	-0.73 (inactive)	0.403	-0.0762	0.288	0.0814	0.251
COc1ccc([Si](C)(C)[C@H]2[C@H](CCO)O[C@@]3(C(=O)N(Cc4ccccc4)c4ccc(N5CCCCC5=O)cc43)[C@@H]2C)cc1	1.49	0.435	0.208	0.94	1.28	1.28	2.23	0.628	0.768	-1.08 (inactive)	0.116	-7.68 (inactive)	-1.98 (inactive)	4.22 (inactive)	-1.16 (inactive)	0.381	-0.118	0.23	1.67	0.929
